CYP2C9 inh: blocks human cytochrome P450 2C9; AID 777; inhibition, % at 5 µM; P11712; hit rate 20% among 96,000; CYP2C9 Supersomes, luciferin-H conversion, luminescence;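 active = blocking of liver enzyme CYP2C9 beyond about 50% at 5 µM, limit read from the data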
CD11b adhes inh: CD11b/CD18-fibrinogen binding inhibition | hit rate 0.54% among 93,000 | K562 CD11b/CD18 adhesion to fibrinogen, ATPlite luminescence; Mn2+ added to activate the integrin | inhibition, % at 10 µM | P05107+P11215;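 active = primary inhibition of 50% or more at 10 µM, then 40% or more on retest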
Target sequence (P05107 whole entry, looked up, other chains not shown): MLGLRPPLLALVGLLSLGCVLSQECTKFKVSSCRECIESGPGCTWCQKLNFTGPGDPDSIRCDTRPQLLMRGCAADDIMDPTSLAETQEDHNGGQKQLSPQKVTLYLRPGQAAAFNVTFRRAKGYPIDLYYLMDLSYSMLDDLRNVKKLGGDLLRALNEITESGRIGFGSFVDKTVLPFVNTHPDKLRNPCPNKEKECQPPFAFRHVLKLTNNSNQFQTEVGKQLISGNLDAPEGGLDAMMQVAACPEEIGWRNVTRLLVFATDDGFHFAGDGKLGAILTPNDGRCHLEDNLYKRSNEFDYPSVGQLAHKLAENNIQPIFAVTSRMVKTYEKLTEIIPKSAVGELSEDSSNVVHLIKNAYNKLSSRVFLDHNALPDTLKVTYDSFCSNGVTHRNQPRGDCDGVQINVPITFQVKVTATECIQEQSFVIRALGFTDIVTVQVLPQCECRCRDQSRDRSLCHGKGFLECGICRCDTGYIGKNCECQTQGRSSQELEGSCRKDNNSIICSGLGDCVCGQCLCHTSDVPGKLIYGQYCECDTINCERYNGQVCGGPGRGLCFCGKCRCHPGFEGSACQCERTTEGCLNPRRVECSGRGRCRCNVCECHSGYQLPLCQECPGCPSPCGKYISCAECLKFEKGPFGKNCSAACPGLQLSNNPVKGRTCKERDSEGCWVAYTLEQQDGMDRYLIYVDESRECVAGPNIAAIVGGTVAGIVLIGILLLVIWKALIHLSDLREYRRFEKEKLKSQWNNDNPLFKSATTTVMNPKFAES
CYP2C19 activ: activators of human cytochrome P450 2C19 | AID 1025 | P33261 | 96,000 tested, under 10 active | activation factor at 5 µM | recombinant CYP2C19, luciferin-H EGE luminescence; stronger effect = higher value; 0 = fully inhibited enzyme, 1 = untreated enzyme;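 active = activation factor of at least 2 at 5 µM in the primary screen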;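 note: 0 = wells with 2.5 mM tranylcypromine and 1 = vehicle-only wells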
CD11b adhes enh: enhancers of human CD11b/CD18 binding to fibrinogen. K562 CD11b/CD18 adhesion to fibrinogen, ATPlite luminescence. activation, % at 10 µM. hit rate 0.07% among 93,000. AID 1499;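 active = 10 µM primary screen giving 50% or more activity, confirmed by 40% or more on retest at that dose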
CYP2C9 activ: increases human cytochrome P450 2C9 activity. hit rate 1.4% among 96,000. recombinant CYP2C9, luciferin-H conversion, luminescence; stronger effect = higher value; factor 1 = untreated enzyme, 0 = blocked. activation factor at 5 µM;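 active = activation factor of 2 or more for CYP2C9 at a 5 µM dose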;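 note: 0 = sulfaphenazole-blocked wells and 1 = vehicle-only wells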
CYP2C19 inh: blocks human cytochrome P450 2C19; hit rate 21% among 96,000; P33261; CYP2C19 Supersomes, luciferin-H EGE luminescence, 30 min; inhibition, % at 5 µM;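 active = CYP2C19 inhibition above a set limit at 5 µM in the primary screen, cut at about 50% in these data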;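 note: plate controls were negative control wells for no effect and 2.5 mM tranylcypromine positive control for full effect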
Active calls of the source: *; / = no result given. This is a sample that favours compounds with a hit; in the whole collection about 28% have one here.

SMILES | CYP2C9 inh | CD11b adhes inh | CYP2C19 activ | CD11b adhes enh | CYP2C9 activ | CYP2C19 inh
Nc1ccc(C(=O)OCc2nc3ccccc3[nH]2)cc1 | 9 | -6 | 0.2 | 1 | 0.9 | 81*
NC(=O)c1ccsc1NC(=O)COC(=O)c1ccccc1NCc1ccco1 | 90* | 3 | 0.3 | 3 | 0.1 | 74*
O=S(=O)(NCCc1csc(-c2ccccc2)n1)c1ccc2c(c1)OCCO2 | 14 | 11 | 0.1 | 1 | 0.9 | 89*
OC(C#CCN1CCOCC1)(c1ccccc1)C1CC1 (stereo unspecified) | -5 | -2 | 0.4 | 1 | 1.1 | 57*
O=S(=O)(NCc1ccco1)N1CCOCC1 | 6 | -4 | 0.9 | -3 | 0.9 | 7
C/C(=N\NC(=O)CN1CCOCC1)C(C)(C)C | -9 | -27 | 1.1 | -2 | 1.1 | -8
O=C(Cn1cnc2c(nnn2Cc2ccccc2F)c1=O)NCc1ccco1 | -15 | / | 1 | / | 1.1 | 0
COc1ccccc1NS(=O)(=O)c1ccc(NN=C2CCCC2)c([N+](=O)[O-])c1 | / | 93 | / | -8 | / | /
O=C(CSC1=NCCS1)NC1CCCC1 | 0 | / | 0.7 | / | 1 | 26
CCn1c(Cn2nnc(-c3ccccc3)n2)nnc1SCc1ccc(Cl)c(Cl)c1 | 38 | 30 | 0.9 | -4 | 0.6 | 15
COc1ccccc1N(CC(=O)Nc1cccnc1)S(C)(=O)=O | 31 | -16 | 0.3 | -5 | 0.7 | 68*
Cc1cc(NC(=O)C2CCN(S(=O)(=O)c3cnc[nH]3)CC2)ccc1Br | 79* | -15 | 0.5 | -3 | 0.2 | 45
Cc1nn(C)c(C)c1NC(=O)c1ccc(S(=O)(=O)N(C)C)cc1 | 1 | -1 | 1 | -1 | 1 | -1
Cc1ccc(-c2ccc(SCC(=O)Nc3nonc3C)nn2)cc1 | 86* | -3 | 0.7 | -2 | 0.1 | 28
CCOC(=O)Cc1cc(=O)n2[nH]c(C)c(-c3ccc(Cl)cc3)c2n1 | 50* | 28 | 1 | 1 | 0.5 | 4
CNC(=O)C1C2C=CC3(O2)C1C(=O)N(C1CC1)C3C(=O)NCc1ccc(OC)cc1 (stereo unspecified) | -26 | -6 | 1.2 | 4 | 1.3 | -16
COc1ccccc1CNC(=O)c1ccccc1N(C)S(C)(=O)=O | 8 | -13 | 0.7 | -3 | 0.9 | 29
C/C(CC(=O)N1CCN(C=O)CC1)=N\NC(=O)c1cc2ccccc2cc1O | / | -8 | / | -1 | / | /
COc1ccc(CNC(=O)C2CC(c3ccccc3[N+](=O)[O-])=NO2)cc1 (stereo unspecified) | -6 | / | 0.5 | / | 1.1 | 50*
CC(=O)Nc1nonc1NC(=O)c1ccc(C(C)(C)C)cc1 | 20 | -7 | 0.6 | 3 | 0.8 | 42
COC(=O)CN1C(=O)C2(C(C#N)=C(N)Oc3cc(C)oc(=O)c32)c2ccccc21 (stereo unspecified) | 22 | 7 | 0.8 | -3 | 0.8 | 19
Cc1nnc(SCC(=O)Nc2sc3c(c2C(N)=O)CCCC3)[nH]c1=O | 69* | / | 1 | / | 0.3 | 1
COC(=O)c1sccc1NC(=O)COc1ccc(Cl)cc1Cl | / | 12 | / | -4 | / | /
C=CCNc1sc(C(=O)c2ccc(Br)s2)c(N)c1C#N | 63* | -4 | 0.8 | -2 | 0.4 | 18
NC(=O)c1ccsc1NC(=O)COC(=O)COc1ccccc1F | / | 5 | / | 4 | / | /
SMILES | CYP2C9 inh | CD11b adhes inh | CYP2C19 activ | CD11b adhes enh | CYP2C9 activ | CYP2C19 inh
CCN(CC)C(c1ccc(C)cc1)c1nnnn1C1CCCCC1 (stereo unspecified) | 78* | -10 | 0.1 | 1 | 0.2 | 95*
Cn1cc(S(=O)(=O)NCc2ccco2)c(=O)n(C)c1=O | -16 | -6 | 1 | 4 | 1.2 | 2
COc1ccc(N(C(=O)c2ccccc2OC(C)=O)C(C)C2CC2)cc1 (stereo unspecified) | 32 | -3 | 0.6 | 0 | 0.7 | 44
Fc1ccc(NC(=S)N/N=C/c2ccc(F)c(F)c2)c(F)c1 | 23 | -5 | 0.5 | -6 | 0.8 | 54*
O=C(NCCC1=CCCCC1)c1ccc2c(c1)N(Cc1ccccc1)C(=O)CS2 | 75* | 21 | 0.5 | 0 | 0.3 | 49
CC(=O)C1=C(C)NC(SCC(=O)Nc2nc3ccccc3s2)=C(C#N)C1c1ccc(Cl)cc1 (stereo unspecified) | / | 97 | / | -11 | / | /
O=C(CCN1C(=O)c2cccnc2C1=O)NC1CCCCCC1 | -17 | -30 | 1 | 0 | 1.2 | -3
Cc1noc(C)c1CSc1ncnc2ccccc12 | 86* | 3 | 0 | 0 | 0.1 | 96*
c1ccc(-n2nnnc2-n2ccnc2)cc1 | -1 | -16 | 0.9 | 2 | 1 | 15

Screening data (PubChem BioAssay)
